Screening results (PubChem BioAssay)
IL-1B inflam inh: blocks inflammasome-driven IL-1 beta release; activity change, % at 57.5 µM; THP-1 LPS/ATP IL-1B secretion, AlphaLISA, 16 h; hits give low values; actives 4.7% (n = 360,000); in the data active means activity change below about -50%; inconclusive means mostly about -30% to -49%
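Secreted IL-1B measured by AlphaLISA bead assay after 16 h compound exposure of THP-1 cells; compounds (final up to 57.5 uM) added 1 h before LPS (250 ng/mL) and ATP (1.25 mM) stimulation; lower signal means less secretion.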
TDP1 cell CPT: growth inhibition of DT40 Tdp1-/-;hTDP1 cells with camptothecin (screen for TDP1 inhibitors); chicken DT40 Tdp1-/-;hTDP1 cells + 20 nM CPT, ATP luminescence, 48 h; Potency, µM (series often up to 46.2 µM), without a hit: top-dose activity change, negative = growth inhibition, most hits filed as inhibitors; actives 12% (n = 420,000); AID 686979; further: potency means the concentration at half of the fitted maximal effect; nearly all actives have a fitted effect of over 55% in size
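Chicken DT40 Tdp1-/- cells stably complemented with human TDP1 were seeded at 400 cells/well in medium containing 20 nM camptothecin, exposed to pin-transferred compounds, and grown at 37 °C for at least 48 hr. Viability was read as ATP luminescence.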
HT1080 IDH1KD tx: kills HT-1080 cells with IDH1 knockdown; AID 686971; HT-1080 IDH1 knockdown viability, ATP luminescence, 48 h; Potency, µM (series often up to 46.1 µM), for inactives: top-dose activity, negative = toxicity, hits mostly cytotoxic; actives 2% (n = 360,000);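 further: potency means the concentration at half of the fitted maximal effect; 0% = DMSO wells and -100% = cell-free medium wells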
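CellTiter-Glo luminescence after 48 h compound exposure at 37 degrees C of IDH1-knockdown HT-1080 cells in 5% FBS RPMI. %Activity scaled between DMSO wells and cell-free media wells, with curves fitted and assigned curve classes.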
TDP1 cell noCPT: qHTS for Inhibitors of human tyrosyl-DNA phosphodiesterase 1 (TDP1): qHTS in cells in absence of CPT | Potency, µM (titrated, usually from 46.2 µM), for inactives: at the top dose activity change, negative = growth inhibition, usual class: inhibitors | DT40 Tdp1-/- hTDP1 cells, no CPT, ATP luminescence, 48 h | AID 686978, 2013 | actives 15% (n = 420,000); further: potency means the concentration at half of the fitted maximal effect; nearly all actives have a fitted effect of over 55% in size
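Chicken DT40 Tdp1-/- cells stably complemented with human TDP1 were seeded at 400 cells/well with DMSO in place of 20 nM camptothecin. After compound pinning, cells grew at least 48 hr at 37 °C; viability read by CellTiter-Glo luminescence.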
HT1080NT lethal: kills 2HG-producing HT-1080-NT fibrosarcoma cells. actives 1.6% (n = 360,000). HT-1080-NT fibrosarcoma viability, CellTiter-Glo ATP luminescence, 48 h. Potency, µM (titrated, usually from 46.1 µM), for inactives: at the highest dose activity, negative = less viability, usual class: cytotoxic;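 further: NT is the 2HG producing partner of a matched IDH1 knockdown line; potency means the concentration at half of the fitted maximal effect; 0% = DMSO-treated cells and -100% = media-only wells without cells; nearly all actives have a fitted effect of over 55% in size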
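Fibrosarcoma NT cells, 750 per well in 5% FBS RPMI, were exposed to compound for 48 hours. Viability: CellTiter-Glo luminescence.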
The depositor's hits bear a star; ? = inconclusive; nt = no result shown. An excerpt weighted towards active compounds, which were near 19% of everything screened. Unless noted, the call rests on the fitted dose curve; in most records, active means well fitted curve in the direction sought with a large enough effect; inconclusive means small, poorly fitted or top-dose-only effect, or another doubt; inactive means no such curve, though single readings can be large; an effect the other way counts as inactive or inconclusive. Unless noted, on the % scale 0 is the no-effect control and ±100 the full control effect.

SMILES	IL-1B inflam inh	TDP1 cell CPT	HT1080 IDH1KD tx	TDP1 cell noCPT	HT1080NT lethal
NCc1ccccc1	-12	9%	1%	18%	2%
CCCCCCC(=O)N/N=C(\C)Cc1ccccc1	7	-10%	16%	12%	24%
COc1ccc2oc(C(=O)OCc3nnc(-c4ccccc4)o3)c(C)c2c1	3	-11%	2%	-17%	-4%
O=C(Nc1cc2c(cc1[N+](=O)[O-])OCCO2)c1cccnc1	0	1%	0%	-16%	2%
COc1cccc2c1O/C(=N\O)C(C(=O)Nc1ccc(C)cc1)C2 (stereo unspecified)	0	5.8µM*	15µM*	5.2µM*	?
Cc1ccc(OCC(=O)OCc2cc(=O)n3c(C)csc3n2)cc1	nt	0%	nt	-7%	nt
CCC(C)n1c(SC(C)C#N)nc2ccccc2c1=O (stereo unspecified)	22	?	-11%	23µM*	1%
Cc1c(Cl)cccc1NC(=S)Nc1ccc2[nH]c(=O)[nH]c2c1	?	0%	0%	-1%	-1%
CCOC(=O)c1ccc(NC(=O)Cc2noc3ccc(C)cc23)cc1	nt	21µM*	nt	?	nt
Cc1cc(C(=O)CSc2nnc(-c3ccc(Cl)cc3)n2CC2CCCO2)c(C)n1C (stereo unspecified)	-2	12µM*	-7%	23µM*	0%
Cc1c(CN2CCc3c([nH]c4ccccc34)C2CC(C)C)cnn1C (stereo unspecified)	12	-6%	0%	-26%	-3%
CCCC(=O)NCC1(N(C)C)CCCCC1	nt	-1%	nt	?	nt
COC(=O)c1c(N)n(-c2ccc(OC)c(Cl)c2)c2nc3ccccc3nc12	nt	?	nt	-27%	nt
Cc1cc(C)c2c(N)c(C(=O)NCc3ccco3)sc2n1	-61*	0%	20%	?	20%
O=C(CS(=O)(=O)c1nc(-c2ccc(Cl)cc2)cn1-c1ccccc1)Nc1ccc(F)cc1F	nt	18µM*	nt	?	nt
COc1ccccc1OCCNC(=O)Cc1ccc(S(=O)(=O)N2CCOCC2)s1	-4	9%	1%	-3%	-3%
CCOc1ccc(N2C(=O)S/C(=C\c3cc(OC)c(OC)c(OC)c3)C2=O)cc1	-24	-11%	18%	-26%	20%
NNc1nnc2c3cc(F)ccc3n(Cc3ccccc3)c2n1	-10	?	?	18µM*	?
CCOC(=O)N1CCN(c2cc(N3CCN(CC)CC3)c(F)cc2[N+](=O)[O-])CC1C (stereo unspecified)	?	21µM*	?	?	0%
CC(OC(=O)c1ccncc1)C(=O)Nc1cccc([N+](=O)[O-])c1 (stereo unspecified)	5	1%	22%	-9%	20%
CCC(C)C(=O)C(=O)N1CCC(n2nccc2NC(=O)CCOc2ccccc2)CC1 (stereo unspecified)	-5	-26%	1%	?	3%
Cc1cc(C)c(OCCNC(=O)c2ccccc2Sc2ccccc2C#N)c(C)c1	0	18µM*	-25%	?	-24%
CC(=O)C1(C)C(=O)N(c2ccc(F)cc2)C(=O)N1c1ccc(F)cc1 (stereo unspecified)	-14	12%	?	9%	22%
CN(C[C@@H](Cc1cccc2ccccc12)N(C[C@H](Cc1ccccc1)N(CCc1ccccc1)N=O)N=O)N=O	18	?	-4%	-24%	-9%
O=C(Nc1ccc(F)cc1F)c1cc(-c2ccco2)nc2ccccc12	1	?	-5%	16µM*	-6%
SMILES	IL-1B inflam inh	TDP1 cell CPT	HT1080 IDH1KD tx	TDP1 cell noCPT	HT1080NT lethal
COc1ccc(NC(=O)c2sc3ncn(CC(=O)N4CCN(c5ccccn5)CC4)c(=O)c3c2C)c(OC)c1	14	0%	9%	8%	0%
Cc1c(C)c2c(cc(C)c3c(-c4ccc(Br)cc4)coc32)oc1=O	nt	3%	nt	-1%	nt
Cc1c(C)n(Cc2ccccc2)c2ccc(C(=O)NCCc3ccccc3Cl)cc12	nt	21µM*	nt	?	nt
Cc1ccc(S(=O)(=O)N2CCN(C(=O)c3cc(C4CC4)nn3-c3ccccc3)CC2)cc1	19	?	6%	?	0%
CCN(CC)C(=O)c1oc2ccc(S(=O)(=O)N3CCCCCC3)cc2c1C	-10	?	-18%	23µM*	?
COc1ccc2c(c1)C(CC(C)=O)N(c1ccc(-c3cnc(OC)nc3)cc1)C(c1ccsc1)=C2 (stereo unspecified)	13	-15%	2%	?	0%
O=C1CCCN1c1ccc(S(=O)(=O)Oc2ccc(Cl)cc2)cc1[N+](=O)[O-]	-6	21µM*	-15%	21µM*	-15%
CCn1cc(S(=O)(=O)c2ccccc2)c(=O)c2cc(F)c(N3CCCC3)cc21	nt	21µM*	nt	?	nt
COc1ccc2c(c1)OC[C@H]1[C@H]2N2C(=O)c3cc(OC)c(OC)cc3NC(=O)[C@@]2(C)[C@H]1c1ccccc1	0	29µM*	?	16µM*	?
FC(F)(F)c1cccc(NC(=S)N(CCCN2CCCC2)Cc2cccn2Cc2ccc(Cl)cc2)c1	-89*	?	23µM*	16µM*	?
CN1C(=O)[C@@](O)(CC(=O)c2ccccc2)c2cc(Br)ccc21	61	5.8µM*	-12%	6.5µM*	-2%
